Molecules are shown by their SMILES. Records with an inconclusive call do not appear. Calls of active or inactive are those of the source. Calls come from the whole dose curve; as a rule, active = well fitted curve in the direction sought with a large enough effect; inconclusive = small, poorly fitted or top-dose-only effect, or another doubt; inactive = no such curve, though single readings can be large; an effect the other way counts as inactive or inconclusive.

The target in the first assay is Protein phosphatase 1D (Homo sapiens) (UniProt O15297). As to the kind of experiment: Rhodamine-PBP qHTS Assay for Modulators of WT P53-Induced Phosphatase 1 (WIP1) (AID 1347425). As to conditions: recombinant WIP1, Rhodamine-PBP phosphate fluorescence, real-time; series mostly up to 57.5 µM. In short, it runs like this: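 Read-out: Rhodamine-PBP fluorescence (ex 525/em 598 nm) for released Pi, read each minute for 11 min after adding 10 uM VEPPL-pS-QETFS; signal taken as f1 minus pre-substrate f0. Enzyme 5 nM WIP1 with 1 hr room-temperature compound preincubation.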
Sequence of Protein phosphatase 1D (Homo sapiens) (O15297 whole entry, looked up): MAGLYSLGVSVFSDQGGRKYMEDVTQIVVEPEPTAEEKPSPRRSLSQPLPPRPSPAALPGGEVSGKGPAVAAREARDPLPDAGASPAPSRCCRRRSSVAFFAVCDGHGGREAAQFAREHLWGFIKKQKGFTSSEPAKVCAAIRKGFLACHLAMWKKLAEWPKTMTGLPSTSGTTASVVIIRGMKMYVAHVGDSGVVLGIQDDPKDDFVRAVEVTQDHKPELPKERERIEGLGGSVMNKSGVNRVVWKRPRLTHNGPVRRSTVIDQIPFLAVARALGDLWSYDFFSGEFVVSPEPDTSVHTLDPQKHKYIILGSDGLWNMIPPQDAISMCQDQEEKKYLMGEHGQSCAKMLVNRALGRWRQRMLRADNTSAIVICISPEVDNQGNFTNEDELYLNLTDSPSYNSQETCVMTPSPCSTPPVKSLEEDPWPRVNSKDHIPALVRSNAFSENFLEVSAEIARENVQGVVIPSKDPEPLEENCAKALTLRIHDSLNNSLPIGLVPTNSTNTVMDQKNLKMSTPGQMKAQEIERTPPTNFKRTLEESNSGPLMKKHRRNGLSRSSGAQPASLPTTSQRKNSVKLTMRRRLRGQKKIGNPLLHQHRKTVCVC
Take `CC(C)(C)c1ccc(O)c(O)c1`: the result was inactive. With `COc1c(N2C[C@@H]3CCCN[C@@H]3C2)c(F)cc2c(=O)c(C(=O)O)cn(C3CC3)c12`, the result was inactive.

On to `CCCCC(=O)OCC(=O)[C@H]1[C@H](C)C[C@H]2[C@@H]3C[C@H](F)C4=CC(=O)C=C[C@]4(C)[C@@]3(F)[C@@H](O)C[C@@]21C`, for which the outcome was inactive. `CC(C)(C)CC(=O)OCC(=O)[C@@]1(O)CC[C@H]2[C@@H]3CCC4=CC(=O)C=C[C@]4(C)[C@H]3[C@@H](O)C[C@@]21C`: the result was inactive. Still for that read-out and setting: the same measure for `CCCC(=O)OCOC(=O)C1=C(C)NC(C)=C(C(=O)OC)C1c1cccc(Cl)c1Cl` (stereo not given): “inactive”. For `O=C1NC2CCCCN2C12CCN(CCCN1c3ccccc3CCc3ccc(Cl)cc31)CC2` (stereo not given), the outcome was inactive. On the same count and under the same terms, the same measure for `O=C1Nc2ccccc2C1(c1ccc(O)cc1)c1ccc(O)cc1`: “inactive”; for `C[C@@H]1CCC[C@H](C)N1CCCC(O)(c1ccccc1)c1ccccn1` (stereo not given in full): “inactive”. Turning to `CC(C(O)c1ccccc1)N(C)CCOC(c1ccccc1)c1ccccc1` (stereo not given), the result was inactive. Regarding `CCN(CC)CCOc1ccc(/C(=C(\Cl)c2ccccc2)c2ccccc2)cc1`, the outcome was inactive. On the same count and under the same terms, with `C[C@]12CCC(=O)C=C1CC[C@@H]1[C@@H]2[C@@H](O)C[C@@]2(C)[C@H]1CC[C@]2(O)C(=O)COC(=O)CCC(=O)O` the entry was “inactive”; with `CCCCCCCCCCCCCC[N+](C)(C)C`, “inactive”. In the case of `Nc1ccc(O)cc1`, the outcome was inactive. Still for that read-out and setting: the same measure for `O=C(OCC(O)CO)c1ccccc1Nc1ccnc2c(C(F)(F)F)cccc12` (stereo not given): “inactive”; for `CC(NCCC(c1ccccc1)c1ccccc1)c1ccccc1` (stereo not given): “inactive”.

As to `NS(=O)(=O)c1cc(C(=O)NN2C[C@H]3[C@H]4CCC(C4)[C@H]3C2)ccc1Cl`, the outcome was inactive.

Regarding `Cc1cccc(C)c1NC(=O)c1cc(S(N)(=O)=O)c(Cl)cc1O`, the outcome was inactive. The same measure, in the same setting: with `CCCCCCCCCCCCCCCCCCNC(=O)OC1CCN(C(=O)OC[C@H](COC(=O)N(Cc2cccc[n+]2CC)C(=O)c2ccccc2OC)OC)CC1` the entry was “inactive”; with `Cc1nc(C2CCCCC2)c(-c2ccc(S(N)(=O)=O)c(F)c2)o1`, “inactive”. Still for that read-out and setting: the same measure for `COC(=O)C1=C(C)NC(C)=C(C(=O)OCCc2ccc(N3CCN(C(c4ccccc4)c4ccccc4)CC3)cc2)C1c1cccc([N+](=O)[O-])c1` (stereo not given): “inactive”; for `CCN(CC)CC(=O)OCC(=O)[C@@]1(O)CC[C@H]2[C@@H]3CCC4=CC(=O)CC[C@]4(C)[C@H]3[C@@H](O)C[C@@]21C`: “inactive”. On the same count and under the same terms, the same measure for `Cc1cc(OCCOCC[N+](C)(C)Cc2ccccc2)ccc1C(C)(C)CC(C)(C)C`: “inactive”; for `Cc1nc(N)nc(N)c1-c1ccc(Cl)c(Cl)c1`: “inactive”.

Turning to `Nc1ccc2cc3ccc(N)cc3nc2c1`, the outcome was inactive. As to `C[C@H]1C[C@@H]2[C@H]([C@@H](O)C[C@@]3(C)[C@H]2CC[C@]3(O)C(=O)CO)[C@@]2(C)C=CC(=O)C=C12`, the outcome was inactive.

Regarding `O=C(Nc1ccc(Cl)cc1)Nc1ccc(Cl)c(Cl)c1`, the outcome was inactive.

In the case of `O=C1NCCN1CCN1CCC(c2cn(-c3ccc(F)cc3)c3ccc(Cl)cc23)CC1`, the result was inactive. Same read-out and setting: with `OC1(c2ccc(Cl)c(C(F)(F)F)c2)CCN(CCCC(c2ccc(F)cc2)c2ccc(F)cc2)CC1` the entry was “inactive”. Still for that read-out and setting: with `Cc1ccc(C(=O)Oc2ccc(C(O)CNC(C)(C)C)cc2OC(=O)c2ccc(C)cc2)cc1` (stereo not given) the entry was “inactive”; with `CC(=O)[C@@]1(O)CC[C@H]2[C@@H]3C[C@H](C)C4=CC(=O)CC[C@]4(C)[C@H]3CC[C@@]21C`, “inactive”.

Test system in another assay: not listed separately
In words: Primary qHTS for inhibitors of La Crosse Virus (LACV) - induced cell death in SH-SY5Y cells (AID 1508616).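 Note: top concentration of the series differs between compounds; higher means more rescue of cells from virus-induced death.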 The note with it: SH-SY5Y LACV cytopathicity rescue, ATP luminescence, 6 d; series mostly up to 4.29 µM. In short, it runs like this: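 Screening measures cell viability in LACV-infected SH-SY5Y cultures. Compound was added before virus (0.01 MOI), and ATP was detected by luminescence 6 days later.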
(In general: In qHTS, concentration-response curves come from the screen itself.)
For `CCCCCCCCCCCC[N+](C)(C)Cc1ccccc1`, the result was inactive. Same read-out and setting: the same measure for `COc1c(N2C[C@@H]3CCCN[C@@H]3C2)c(F)cc2c(=O)c(C(=O)O)cn(C3CC3)c12`: “inactive”.

Take `CCCCC(=O)OCC(=O)[C@H]1[C@H](C)C[C@H]2[C@@H]3C[C@H](F)C4=CC(=O)C=C[C@]4(C)[C@@]3(F)[C@@H](O)C[C@@]21C`: the call was inactive. Same read-out and setting: the same measure for `CC(C)(C)CC(=O)OCC(=O)[C@@]1(O)CC[C@H]2[C@@H]3CCC4=CC(=O)C=C[C@]4(C)[C@H]3[C@@H](O)C[C@@]21C`: “inactive”. Still for that read-out and setting: with `CCCC(=O)OCOC(=O)C1=C(C)NC(C)=C(C(=O)OC)C1c1cccc(Cl)c1Cl` (stereo not given) the entry was “inactive”; with `O=C1NC2CCCCN2C12CCN(CCCN1c3ccccc3CCc3ccc(Cl)cc31)CC2` (stereo not given), “inactive”; with `O=C1Nc2ccccc2C1(c1ccc(O)cc1)c1ccc(O)cc1`, “inactive”. Still for that read-out and setting: the same measure for `C[C@@H]1CCC[C@H](C)N1CCCC(O)(c1ccccc1)c1ccccn1` (stereo not given in full): “inactive”; for `CC(C(O)c1ccccc1)N(C)CCOC(c1ccccc1)c1ccccc1` (stereo not given): “inactive”; for `N#C/C(=C1/SC[C@@H](c2ccc(Cl)cc2Cl)S1)n1ccnc1`: “inactive”. As to `CC(C)(c1ccc(O)cc1)c1ccc(O)cc1`, the molecule was called inactive.

Regarding `CCN(CC)CCOc1ccc(/C(=C(\Cl)c2ccccc2)c2ccccc2)cc1`, the molecule was called inactive. The same measure, in the same setting: with `C[C@]12CCC(=O)C=C1CC[C@@H]1[C@@H]2[C@@H](O)C[C@@]2(C)[C@H]1CC[C@]2(O)C(=O)COC(=O)CCC(=O)O` the entry was “inactive”. Turning to `CCCCCCCCCCCCCC[N+](C)(C)C`, the molecule was called inactive.

Turning to `O=C1OC2(c3ccccc31)c1cc(I)c(O)c(I)c1Oc1c2cc(I)c(O)c1I`, the molecule was classed as inactive. On the same count and under the same terms, with `Nc1ccc(O)cc1` the entry was “inactive”. Turning to `O=C(OCC(O)CO)c1ccccc1Nc1ccnc2c(C(F)(F)F)cccc12` (stereo not given), the molecule was called inactive.

As to `CC(NCCC(c1ccccc1)c1ccccc1)c1ccccc1` (stereo not given), the call was inactive.

For the molecule `NS(=O)(=O)c1cc(C(=O)NN2C[C@H]3[C@H]4CCC(C4)[C@H]3C2)ccc1Cl`, the molecule was called inactive. `CCCCC(CC)COC(=O)c1ccccc1C(=O)O` (stereo not given): the molecule was called inactive.

As to `Cc1cccc(C)c1NC(=O)c1cc(S(N)(=O)=O)c(Cl)cc1O`, the molecule was classed as inactive. Same read-out and setting: the same measure for `CCCCCCCCCCCCCCCCCCNC(=O)OC1CCN(C(=O)OC[C@H](COC(=O)N(Cc2cccc[n+]2CC)C(=O)c2ccccc2OC)OC)CC1`: “inactive”.

Turning to `Cc1nc(C2CCCCC2)c(-c2ccc(S(N)(=O)=O)c(F)c2)o1`, the result was inactive. Same read-out and setting: with `O=C(Nc1ccc(Cl)cc1)Nc1ccc(Cl)c(C(F)(F)F)c1` the entry was “inactive”.

With `COC(=O)C1=C(C)NC(C)=C(C(=O)OCCc2ccc(N3CCN(C(c4ccccc4)c4ccccc4)CC3)cc2)C1c1cccc([N+](=O)[O-])c1` (stereo not given), the molecule was classed as inactive. For the molecule `CCN(CC)CC(=O)OCC(=O)[C@@]1(O)CC[C@H]2[C@@H]3CCC4=CC(=O)CC[C@]4(C)[C@H]3[C@@H](O)C[C@@]21C`, the molecule was classed as inactive.

Take `Cc1nc(N)nc(N)c1-c1ccc(Cl)c(Cl)c1`: the molecule was classed as inactive. Still for that read-out and setting: with `Nc1ccc2cc3ccc(N)cc3nc2c1` the entry was “inactive”; with `C[C@H]1C[C@@H]2[C@H]([C@@H](O)C[C@@]3(C)[C@H]2CC[C@]3(O)C(=O)CO)[C@@]2(C)C=CC(=O)C=C12`, “inactive”.

Turning to `O=C(Nc1ccc(Cl)cc1)Nc1ccc(Cl)c(Cl)c1`, the molecule was classed as inactive. Same read-out and setting: the same measure for `O=C1NCCN1CCN1CCC(c2cn(-c3ccc(F)cc3)c3ccc(Cl)cc23)CC1`: “inactive”; for `OC1(c2ccc(Cl)c(C(F)(F)F)c2)CCN(CCCC(c2ccc(F)cc2)c2ccc(F)cc2)CC1`: “inactive”; for `CCCC(=O)O[C@]1(C(=O)COC(=O)CC)CC[C@H]2[C@@H]3CCC4=CC(=O)CC[C@]4(C)[C@H]3[C@@H](O)C[C@@]21C`: “inactive”. Still for that read-out and setting: the same measure for `Cc1ccc(C(=O)Oc2ccc(C(O)CNC(C)(C)C)cc2OC(=O)c2ccc(C)cc2)cc1` (stereo not given): “inactive”; for `CC(=O)[C@@]1(O)CC[C@H]2[C@@H]3C[C@H](C)C4=CC(=O)CC[C@]4(C)[C@H]3CC[C@@]21C`: “inactive”.

These data come from PubChem BioAssay (NCATS).
